Assay results as given in PubChem BioAssay (Tox21).
Inconclusive results are not listed. Calls of active or inactive are those of the source. Unless noted, the call rests on the fitted dose curve; in most records, active means well fitted curve in the direction sought with a large enough effect in the repeat runs; inconclusive means weak or mixed curves; inactive means no such curve, though single readings can be large; an effect the other way counts as inactive or inconclusive.

How the values were obtained:
[1] = qHTS assay to identify small molecule agonists of the RXR signaling pathway - cell viability counter screen (AID 1159529); further: series mostly up to about 77 µM; nearly all actives have a fitted effect of over 50% in size
How it was run: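 Luminescence from CellTiter-Glo (30 min, RT) measured viability in the same wells as the beta-lactamase reporter readout. Cells: GeneBLAzer RXR-alpha HEK 293T, 2% charcoal-stripped FBS. Compound exposure 16 hr, 37 C.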

[2] = qHTS assay to identify small molecule antagonists of the retinoid acid receptor (RAR) signaling pathway - cell viability counter screen (AID 1159551); further: nearly all actives have a fitted effect of over 35% in size
How it was run: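 Seed C3RL4 cells; next day add compound, then retinol to 1 uM final; incubate 6 h at 37 C; add CellTiter-Glo; read luminescence after 30 min at RT.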

[3] = qHTS assay to identify small molecule antagonists of the retinoic acid receptor (RAR) signaling pathway (AID 1159552; further: nearly all actives have a fitted effect of over 50% in size)
How it was run: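 Luminescence from a RARE luciferase reporter in C3RL4 cells served as read-out. Cells received compounds together with 1 uM final retinol and incubated 6 hr at 37 C before detection reagent was added for 30 min at room temperature.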

[4] = qHTS assay to identify small molecule agonists of the retinoic acid receptor (RAR) signaling pathway (AID 1159553)
How it was run: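 Activation of retinol signaling was monitored via a RARE luciferase reporter in C3RL4 cells. After 6 hr compound treatment at 37 C, detection reagent was added for 30 min at room temperature before luminescence reading.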

[5] = qHTS assay to identify small molecule antagonists of the estrogen related receptor (ERR) signaling pathway from Tox21 library - cell viability counter screen (AID 1224834); further: nearly all actives have a fitted effect of over 30% in size
How it was run: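 CellTiter-Fluor fluorescence measured; ERR cells; 17.5 h compound incubation at 37 C; 30 min reagent step.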

[6] = molecular target: Luciferin 4-monooxygenase (Photinus pyralis) (UniProt P08659); assay: qHTS assay to identify small molecule inhibitors of firefly luciferase (AID 1224835); further: series mostly up to about 120 µM; nearly all actives have a fitted effect of over 25% in size
How it was run: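 Quantitative HTS format; KM concentrations of both substrates. Purified P. pyralis FLuc activity quantified from luminescence images.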

[7] = qHTS assay to identify small molecule agonists of the constitutive androstane receptor (CAR) signaling pathway - cell viability counter screen (AID 1224836); further: series mostly up to about 92 µM; nearly all actives have a fitted effect of over 45% in size
How it was run: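 Viability read-out: CellTiter-Fluor fluorescence after 23 h compound exposure at 37 C/5% CO2 in double-stable HepG2-CYP2B6-hCAR cells, with PK11195 present at 0.75 uM final; compounds tested in 15-point titration.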

[8] = qHTS assay to identify small molecule antagonists of the constitutive androstane receptor (CAR) signaling pathway - cell viability counter screen (AID 1224837); further: series mostly up to about 92 µM; nearly all actives have a fitted effect of over 45% in size
How it was run: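 Using CellTiter-Fluor, viability is scored in HepG2 cells stably carrying hCAR and a 2.2kb CYP2B6 reporter after 23 hr compound exposure across 15 concentrations, with CITCO present at 50 nM.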

[9] = qHTS assay to identify small molecule antagonists of the estrogen related receptor signaling pathway with the pleiotropic PPARgamma coactivator (PGC) from Tox21 10K library - cell viability counter screen (AID 1224840; active means well fitted cell-killing curve with a large enough effect in the repeat runs, not every such curve was filed as active; further: nearly all actives have a fitted effect of over 40% in size)
How it was run: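 Here the PGC/ERR cells serve as a cytotoxicity control: they are exposed to compounds for 17.5 hours at 37 C, and live-cell signal is quantified using CellTiter-Fluor fluorescence.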

[10] = qHTS assay to identify small molecule antagonists of the estrogen related receptor signaling pathway with the pleiotropic PPARgamma coactivator (PGC) from Tox21 10K library (AID 1224841; call rule not given here; further: series mostly up to about 92 µM; actives are mostly falling curves and most rising ones were filed inactive; nearly all actives have a fitted effect of over 50% in size)
How it was run: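 Each well held 2,000 PGC/ERR cells, pre-incubated six hours (37 C, 5% CO2). Test substances in DMSO were added by pin tool and left for 18 h at 37 C before luciferase detection by One-Glo.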

[11] = qHTS assay to identify small molecule agonists of the estrogen related receptor signaling pathway with the pleiotropic PPARgamma coactivator (PGC) from Tox21 10K library (AID 1224842); further: nearly all actives have a fitted effect of over 15% in size
How it was run: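 PGC/ERR reporter cells (NTP line) were seeded 2,000 per well, rested 6 h at 37 C/5% CO2, then pin-dosed with compounds in DMSO for 18 h at 37 C; luciferase read by One-Glo luminescence after 30 min at room temperature.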

[12] = molecular target: Thyrotropin receptor (Homo sapiens) (UniProt P16473); assay: qHTS assay to identify small molecule agonists of the thyroid stimulating hormone receptor (TSHR) signaling pathway (AID 1224843; calls by dose curve; further: nearly all actives have a fitted effect of over 45% in size)
How it was run: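 Cell line HEK293 with TSHR; density 800/well. Exposure 30 min RT. Readout HTRF cAMP (cAMP-d2/anti-cAMP-cryptate), 1 h RT before reading.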

[13] = molecular target: Nuclear receptor subfamily 1 group I member 3 (Homo sapiens) (UniProt Q14994); assay: qHTS assay to identify small molecule antagonists of the constitutive androstane receptor (CAR) signaling pathway (AID 1224838);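 further: HepG2 cells stably expressing hCAR with CYP2B6 luciferase reporter stimulated by CITCO; nearly all actives have a fitted effect of over 40% in size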
How it was run: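 Reporter luminescence was quantified after 24 h exposure of hCAR/CYP2B6-2.2kb double-stable HepG2 cells to compounds at 15 concentrations in the presence of 50 nM CITCO final.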

[14] = molecular target: Nuclear receptor subfamily 1 group I member 3 (Homo sapiens) (UniProt Q14994); assay: qHTS assay to identify small molecule agonists of the constitutive androstane receptor (CAR) signaling pathway (AID 1224839);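 further: HepG2 cells stably carrying human CAR and a CYP2B6 luciferase reporter; series mostly up to about 92 µM; nearly all actives have a fitted effect of over 15% in size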
How it was run: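 Luminescence read-out (ONE-Glo, 30 min, room temperature) from double-stable HepG2-CYP2B6-hCAR cells exposed 24 h to 15-point compound series in presence of 0.75 uM PK11195 final.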

Measured: Potency

Sequence of Thyrotropin receptor (Homo sapiens) (P16473 whole entry, looked up): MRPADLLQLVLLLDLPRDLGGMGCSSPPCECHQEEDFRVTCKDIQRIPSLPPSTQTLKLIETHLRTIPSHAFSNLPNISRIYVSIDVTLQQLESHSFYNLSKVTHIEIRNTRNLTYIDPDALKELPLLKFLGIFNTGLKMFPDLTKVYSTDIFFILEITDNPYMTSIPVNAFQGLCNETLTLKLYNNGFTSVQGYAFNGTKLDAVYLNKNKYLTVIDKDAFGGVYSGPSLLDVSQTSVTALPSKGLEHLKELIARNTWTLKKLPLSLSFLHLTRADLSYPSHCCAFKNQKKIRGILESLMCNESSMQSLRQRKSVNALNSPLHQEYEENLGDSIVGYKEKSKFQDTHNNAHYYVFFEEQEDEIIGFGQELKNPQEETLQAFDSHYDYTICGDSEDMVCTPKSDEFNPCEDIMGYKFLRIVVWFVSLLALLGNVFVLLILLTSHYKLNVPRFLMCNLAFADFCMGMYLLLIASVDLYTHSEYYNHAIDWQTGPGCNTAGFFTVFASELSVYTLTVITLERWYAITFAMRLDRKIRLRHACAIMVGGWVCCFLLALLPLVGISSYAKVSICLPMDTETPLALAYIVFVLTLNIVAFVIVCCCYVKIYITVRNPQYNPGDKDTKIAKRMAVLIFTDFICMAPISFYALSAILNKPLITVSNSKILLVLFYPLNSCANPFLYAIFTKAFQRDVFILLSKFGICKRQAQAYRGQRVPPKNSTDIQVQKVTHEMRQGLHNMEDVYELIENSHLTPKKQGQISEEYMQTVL
Sequence of Nuclear receptor subfamily 1 group I member 3 (Homo sapiens) (Q14994 whole entry, looked up): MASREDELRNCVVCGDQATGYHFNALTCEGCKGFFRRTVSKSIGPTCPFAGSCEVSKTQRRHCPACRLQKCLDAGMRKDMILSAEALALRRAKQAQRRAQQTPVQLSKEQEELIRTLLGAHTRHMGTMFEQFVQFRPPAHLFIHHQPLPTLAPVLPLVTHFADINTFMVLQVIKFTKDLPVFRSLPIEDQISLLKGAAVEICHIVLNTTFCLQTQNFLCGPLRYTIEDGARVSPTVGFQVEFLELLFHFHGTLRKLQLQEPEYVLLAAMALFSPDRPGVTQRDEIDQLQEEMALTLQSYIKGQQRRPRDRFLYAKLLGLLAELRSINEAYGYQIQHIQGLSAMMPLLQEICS
Sequence of Luciferin 4-monooxygenase (Photinus pyralis) (P08659 whole entry, looked up): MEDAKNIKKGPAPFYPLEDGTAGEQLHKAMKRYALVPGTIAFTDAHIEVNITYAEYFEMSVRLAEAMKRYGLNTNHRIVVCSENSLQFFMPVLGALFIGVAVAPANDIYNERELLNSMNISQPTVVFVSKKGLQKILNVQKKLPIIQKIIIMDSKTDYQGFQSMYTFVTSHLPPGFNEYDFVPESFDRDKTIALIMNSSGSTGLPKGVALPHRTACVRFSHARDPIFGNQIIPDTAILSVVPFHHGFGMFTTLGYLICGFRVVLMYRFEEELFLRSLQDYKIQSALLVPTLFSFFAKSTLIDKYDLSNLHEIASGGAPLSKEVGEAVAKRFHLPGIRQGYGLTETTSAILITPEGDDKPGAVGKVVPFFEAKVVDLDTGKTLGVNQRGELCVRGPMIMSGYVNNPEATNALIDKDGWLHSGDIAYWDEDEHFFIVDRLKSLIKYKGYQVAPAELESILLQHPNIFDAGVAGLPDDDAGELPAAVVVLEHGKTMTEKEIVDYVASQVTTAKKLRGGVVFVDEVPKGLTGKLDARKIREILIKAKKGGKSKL

CNC(=O)Oc1ccccc1C(C)C
not listed: [13] | [14]
inactive: all other assays above

CCOc1cc(OP(=S)(OC)OC)nc(CC)n1
not listed: [10] | [11] | [13] | [14]
inactive: all other assays above

C#CC(C)(C)O
not listed: [8] | [12]
inactive: all other assays above

CC(=O)CN(CC(C)=O)N=O
not listed: [9] | [13] | [14]
inactive: all other assays above

CN(C)CCN(C)C
not listed: [13] | [14]
inactive: all other assays above

NCCOS(=O)(=O)O
not listed: [10] | [11] | [13] | [14]
inactive: all other assays above

O=P(O)(O)CN(CP(=O)(O)O)CP(=O)(O)O
not listed: [10] | [11] | [13] | [14]
inactive: all other assays above

CC(C)(N)Cc1ccccc1Cl
not listed: [9] | [13] | [14]
inactive: all other assays above

ClCOCCl
not listed: [10] | [11] | [13] | [14]
inactive: all other assays above

COC[C@@H](NC(C)=O)C(=O)NCc1ccccc1
not listed: [9] | [13] | [14]
inactive: all other assays above

CC(C)[C@]12CC(=O)[C@H](C)[C@H]1C2
not listed: [10] | [11] | [13] | [14]
inactive: all other assays above

COc1cc(CC(C)N)cc(OC)c1OC (stereo not drawn)
not listed: [8] | [12]
inactive: all other assays above

CC(C)(O)C(Cl)(Cl)Cl
not listed: [10] | [11] | [13] | [14]
inactive: all other assays above

CN(C)C(=O)Oc1cc(OC(=O)N(C)C)cc(C(O)CNC(C)(C)C)c1 (stereo not drawn)
not listed: [13] | [14]
inactive: all other assays above

CCCOC(=O)Cc1ccc(OCC(=O)N(CC)CC)c(OC)c1
not listed: [10] | [11] | [13] | [14]
inactive: all other assays above

C=C(Cl)CCl
not listed: [9] | [10] | [11] | [13] | [14]
inactive: all other assays above

CCC1(c2cccc(O)c2)CCCCN(C)C1 (stereo not drawn)
not listed: [10] | [11] | [13] | [14]
inactive: all other assays above

CCC1(c2ccccc2)CCC(=O)NC1=O (stereo not drawn)
not listed: [10] | [11] | [13] | [14]
inactive: all other assays above

CN(C)C1CCCCC1
not listed: [8] | [12]
inactive: all other assays above

CCCCOC(C)=O
not listed: [10] | [11] | [13] | [14]
inactive: all other assays above

CCC1(CC)C(=O)C=CNC1=O
not listed: [8] | [9] | [13] | [14]
inactive: all other assays above

CCOP(=S)(OCC)SCCl
not listed: [8] | [10] | [11] | [13] | [14]
inactive: all other assays above

CCOC(=O)NC(C)(C)Cc1ccc(Cl)cc1
not listed: [8] | [10] | [11] | [14]
inactive: all other assays above
